Results from paper PMC7862700, “An all-to-all approach to the identification of sequence-specific readers for epigenetic DNA modifications on cytosine”.

The sequences below were run against T1, ETV7 (Homo sapiens, UniProt Q9Y603 1-341) (assay: DAPPL (digital affinity profiling via proximity ligation, sequencing); 10 mM Tris-HCl pH 7.5, 50 mM NaCl, 1 mM DTT, 4% glycerol, room temperature, 30 min; GST-TFs on glutathione beads, 16-mer random dsDNA library, 0.1% formaldehyde crosslink after washing; high values mean tight binding). Conditions: protein: recombinant; tags: N-terminal GST; dsDNA, one strand shown.
T1 sequence: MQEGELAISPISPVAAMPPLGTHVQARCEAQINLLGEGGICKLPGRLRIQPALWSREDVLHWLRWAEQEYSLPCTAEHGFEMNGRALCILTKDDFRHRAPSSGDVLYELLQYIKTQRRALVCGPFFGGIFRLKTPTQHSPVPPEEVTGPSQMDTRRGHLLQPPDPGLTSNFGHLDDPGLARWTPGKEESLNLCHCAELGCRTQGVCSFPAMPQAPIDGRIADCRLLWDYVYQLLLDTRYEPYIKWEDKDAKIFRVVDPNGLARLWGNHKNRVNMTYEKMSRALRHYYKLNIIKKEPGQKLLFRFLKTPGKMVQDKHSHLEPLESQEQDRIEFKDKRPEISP
Summary of the method: (§1)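 Binding signal is each hexamer's read frequency for a factor divided by its frequency in the tag-only sample. The factors were GST-fused human transcription factors from yeast, captured on glutathione beads, DNA-barcoded and pooled with that sample. Pools were incubated with 200 nmole of a random double-stranded 16-mer DNA library in Tris/NaCl/DTT/glycerol buffer at room temperature for 30 min, then washed, crosslinked with 0.1% formaldehyde, proximity-ligated with BsaI/T4 ligase (1 h, 37 °C), PCR-amplified and sequenced on an Illumina NextSeq500.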

Row | Sequence | binding signal
1 | TAGACT | 1.05 fold enrichment (6-mer frequency, TF over GST control)
2 | TTAAGA | 1.13 fold enrichment (6-mer frequency, TF over GST control)
3 | GCTGGT | 1.17 fold enrichment (6-mer frequency, TF over GST control)
4 | CGTTTA | 1.12 fold enrichment (6-mer frequency, TF over GST control)
5 | CGTCTG | 1.02 fold enrichment (6-mer frequency, TF over GST control)
6 | TAAGCA | 1.02 fold enrichment (6-mer frequency, TF over GST control)
7 | CATGCG | 1.21 fold enrichment (6-mer frequency, TF over GST control)

Each sequence was assayed against T2, ELF5 (Homo sapiens, UniProt Q9UKW6-2 1-255) in the same assay as above. Conditions: protein: recombinant; tags: N-terminal GST; dsDNA, one strand shown.
T2 sequence: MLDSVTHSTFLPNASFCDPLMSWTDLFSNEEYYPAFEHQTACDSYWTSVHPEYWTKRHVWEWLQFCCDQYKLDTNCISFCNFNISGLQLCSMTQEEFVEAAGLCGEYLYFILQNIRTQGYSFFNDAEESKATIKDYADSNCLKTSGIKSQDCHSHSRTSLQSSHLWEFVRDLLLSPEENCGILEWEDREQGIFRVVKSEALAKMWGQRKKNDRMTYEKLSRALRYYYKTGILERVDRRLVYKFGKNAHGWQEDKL
Summary of the method: as §1

Row | Sequence | binding signal
8 | GCTAAG | 1.01 fold enrichment (6-mer frequency, TF over GST control)
9 | TGGATA | 1.04 fold enrichment (6-mer frequency, TF over GST control)
10 | ATAAGA | 1.02 fold enrichment (6-mer frequency, TF over GST control)
11 | GATCTA | 1.05 fold enrichment (6-mer frequency, TF over GST control)
12 | TAAGGG | 1.06 fold enrichment (6-mer frequency, TF over GST control)
13 | CTTAAG | 1.09 fold enrichment (6-mer frequency, TF over GST control)
14 | TAAAGG | 1.1 fold enrichment (6-mer frequency, TF over GST control)
15 | TGATTA | 1.03 fold enrichment (6-mer frequency, TF over GST control)
16 | GTTCGC | 1.01 fold enrichment (6-mer frequency, TF over GST control)
17 | GGATCT | 1.17 fold enrichment (6-mer frequency, TF over GST control)
18 | TTGCCA | 1.04 fold enrichment (6-mer frequency, TF over GST control)
19 | GCTGGT | 1.09 fold enrichment (6-mer frequency, TF over GST control)
20 | CGTTTA | 1.07 fold enrichment (6-mer frequency, TF over GST control)
21 | TAAGCA | 1.02 fold enrichment (6-mer frequency, TF over GST control)

Each sequence was assayed against T3, ETV3 (Homo sapiens, UniProt P41162-2 1-143) in the same assay as above. Conditions: protein: recombinant; tags: N-terminal GST; dsDNA, one strand shown.
T3 sequence: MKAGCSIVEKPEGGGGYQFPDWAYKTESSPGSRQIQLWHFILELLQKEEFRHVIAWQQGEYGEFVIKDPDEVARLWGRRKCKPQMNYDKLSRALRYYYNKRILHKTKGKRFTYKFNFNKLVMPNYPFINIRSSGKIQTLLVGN
Summary of the method: as §1

Row | Sequence | binding signal
22 | GCTAAG | 1.04 fold enrichment (6-mer frequency, TF over GST control)
23 | TGGATA | 1.06 fold enrichment (6-mer frequency, TF over GST control)
24 | ATAAGA | 1.07 fold enrichment (6-mer frequency, TF over GST control)
25 | CTAGAA | 1.01 fold enrichment (6-mer frequency, TF over GST control)
26 | TGAATC | 1.01 fold enrichment (6-mer frequency, TF over GST control)
27 | GATCTA | 1.04 fold enrichment (6-mer frequency, TF over GST control)
28 | AGCTAG | 1.01 fold enrichment (6-mer frequency, TF over GST control)
29 | CTTAAG | 1.13 fold enrichment (6-mer frequency, TF over GST control)
30 | TAAAGG | 1.09 fold enrichment (6-mer frequency, TF over GST control)
31 | AGTCTC | 1.09 fold enrichment (6-mer frequency, TF over GST control)
32 | TGATTA | 1.08 fold enrichment (6-mer frequency, TF over GST control)
33 | TAGATA | 1.01 fold enrichment (6-mer frequency, TF over GST control)
34 | TCGAGC | 1.03 fold enrichment (6-mer frequency, TF over GST control)
35 | CCCCAG | 1.07 fold enrichment (6-mer frequency, TF over GST control)
36 | TGATAG | 1.05 fold enrichment (6-mer frequency, TF over GST control)
37 | GCCCGA | 1.04 fold enrichment (6-mer frequency, TF over GST control)
38 | GGATCT | 1.08 fold enrichment (6-mer frequency, TF over GST control)
39 | TTAGAT | 1.07 fold enrichment (6-mer frequency, TF over GST control)
40 | TTGCCA | 1.12 fold enrichment (6-mer frequency, TF over GST control)
41 | TCAATC | 1.01 fold enrichment (6-mer frequency, TF over GST control)
42 | ATAAGT | 1.03 fold enrichment (6-mer frequency, TF over GST control)
43 | TCTAGA | 1.04 fold enrichment (6-mer frequency, TF over GST control)
44 | TTAAGA | 1.05 fold enrichment (6-mer frequency, TF over GST control)
45 | GCTGGT | 1.29 fold enrichment (6-mer frequency, TF over GST control)
46 | CGTTTA | 1.05 fold enrichment (6-mer frequency, TF over GST control)
47 | GATCAA | 1.01 fold enrichment (6-mer frequency, TF over GST control)
48 | TAAGCA | 1 fold enrichment (6-mer frequency, TF over GST control)
49 | CATGCG | 1.03 fold enrichment (6-mer frequency, TF over GST control)

The sequences below were run against ETV6 (Homo sapiens, UniProt P41212 1-452) in the same assay as above. Conditions: protein: recombinant; tags: N-terminal GST; dsDNA, one strand shown.
Sequence of ETV6 (P41212 whole entry): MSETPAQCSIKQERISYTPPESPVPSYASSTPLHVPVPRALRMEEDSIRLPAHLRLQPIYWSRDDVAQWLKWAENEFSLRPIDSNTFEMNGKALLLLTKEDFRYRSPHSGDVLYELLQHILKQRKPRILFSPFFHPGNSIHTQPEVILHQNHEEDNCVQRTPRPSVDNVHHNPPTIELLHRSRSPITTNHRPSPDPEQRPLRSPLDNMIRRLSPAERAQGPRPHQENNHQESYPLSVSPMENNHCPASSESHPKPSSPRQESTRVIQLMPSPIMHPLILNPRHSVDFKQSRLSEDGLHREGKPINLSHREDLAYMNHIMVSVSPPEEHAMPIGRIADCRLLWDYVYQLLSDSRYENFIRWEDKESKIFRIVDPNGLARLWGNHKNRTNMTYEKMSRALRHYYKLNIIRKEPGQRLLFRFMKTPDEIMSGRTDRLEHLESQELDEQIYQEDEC
Summary of the method: as §1

Row | Sequence | binding signal
50 | ACCTAG | 1.02 fold enrichment (6-mer frequency, TF over GST control)
51 | GATTTA | 1.05 fold enrichment (6-mer frequency, TF over GST control)
52 | TGGATA | 1 fold enrichment (6-mer frequency, TF over GST control)
53 | ATAAGA | 1.07 fold enrichment (6-mer frequency, TF over GST control)
54 | CTAGAA | 1.04 fold enrichment (6-mer frequency, TF over GST control)
55 | TGAATC | 1.01 fold enrichment (6-mer frequency, TF over GST control)
56 | AGCTAG | 1.03 fold enrichment (6-mer frequency, TF over GST control)
57 | TAAGGG | 1.01 fold enrichment (6-mer frequency, TF over GST control)
58 | CTTAAG | 1.03 fold enrichment (6-mer frequency, TF over GST control)
59 | TAAAGG | 1.07 fold enrichment (6-mer frequency, TF over GST control)
60 | AGTCTC | 1.04 fold enrichment (6-mer frequency, TF over GST control)
61 | TGATTA | 1.06 fold enrichment (6-mer frequency, TF over GST control)
62 | TAGATA | 1.01 fold enrichment (6-mer frequency, TF over GST control)
63 | TCGAGC | 1.02 fold enrichment (6-mer frequency, TF over GST control)
64 | CCCCAG | 1.03 fold enrichment (6-mer frequency, TF over GST control)
65 | GCCCGA | 1.07 fold enrichment (6-mer frequency, TF over GST control)
66 | GTTCGC | 1.07 fold enrichment (6-mer frequency, TF over GST control)
67 | TTAGAT | 1.03 fold enrichment (6-mer frequency, TF over GST control)
68 | TTGCCA | 1.06 fold enrichment (6-mer frequency, TF over GST control)
69 | TCAATC | 1.06 fold enrichment (6-mer frequency, TF over GST control)
70 | ATAAGT | 1.06 fold enrichment (6-mer frequency, TF over GST control)
71 | TTAAGA | 1.05 fold enrichment (6-mer frequency, TF over GST control)
72 | GCTGGT | 1.13 fold enrichment (6-mer frequency, TF over GST control)
73 | CGTTTA | 1.14 fold enrichment (6-mer frequency, TF over GST control)
74 | GATCAA | 1.07 fold enrichment (6-mer frequency, TF over GST control)
75 | CGTCTG | 1.01 fold enrichment (6-mer frequency, TF over GST control)
76 | CATGCG | 1.16 fold enrichment (6-mer frequency, TF over GST control)
